Our source for the binding signal values is article PMC11006913.

Substitutions are numbered along the chain they refer to.

Common to all, as to assay: PBM; 200 nM protein, PBS
Holding throughout (settings): dsDNA, one strand shown

In test [1] the target is T1, NKX2-4 (Homo sapiens, UniProt Q9H2Z4 175-261, P217L).
T1 sequence: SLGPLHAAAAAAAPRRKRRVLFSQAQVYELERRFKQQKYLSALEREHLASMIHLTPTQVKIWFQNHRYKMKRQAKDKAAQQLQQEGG

The target of test [2] is T2, NKX2-4 (Homo sapiens, UniProt Q9H2Z4 175-261, T231S).
T2 sequence: T1 sequence with L43P, T57S

The target of test [3] is T3, NKX2-4 (Homo sapiens, UniProt Q9H2Z4 175-261).
T3 sequence: T1 sequence with L43P

Test [4] concerns the target T4, NKX2-4 (Homo sapiens, UniProt Q9H2Z4 175-261, R246Q).
T4 sequence: T1 sequence with L43P, R72Q

As for CGATCCCG, the binding signal in test [1] is 9.54 upbm affinity estimate (log intensity, higher = more binding, comparable within an allelic series); in test [2], 9.56 upbm affinity estimate (log intensity, higher = more binding, comparable within an allelic series); in test [3] it was 9.59 upbm affinity estimate (log intensity, higher = more binding, comparable within an allelic series); in test [4] it was 9.65 upbm affinity estimate (log intensity, higher = more binding, comparable within an allelic series).

Take AAAGAGGC: the binding signal in test [1] is 11.7 upbm affinity estimate (log intensity, higher = more binding, comparable within an allelic series); in test [2], 11.9 upbm affinity estimate (log intensity, higher = more binding, comparable within an allelic series); in test [3], 11.6 upbm affinity estimate (log intensity, higher = more binding, comparable within an allelic series); in test [4] it was 11.9 upbm affinity estimate (log intensity, higher = more binding, comparable within an allelic series).

For the sequence ATCCGGCC, the binding signal in test [1] was 9.77 upbm affinity estimate (log intensity, higher = more binding, comparable within an allelic series); in test [2], 9.8 upbm affinity estimate (log intensity, higher = more binding, comparable within an allelic series); in test [3], 9.79 upbm affinity estimate (log intensity, higher = more binding, comparable within an allelic series); in test [4] it was 9.9 upbm affinity estimate (log intensity, higher = more binding, comparable within an allelic series).

As for CCCGCAGG, the binding signal in test [1] is 8.95 upbm affinity estimate (log intensity, higher = more binding, comparable within an allelic series); in test [2], 8.81 upbm affinity estimate (log intensity, higher = more binding, comparable within an allelic series); in test [3], 9.01 upbm affinity estimate (log intensity, higher = more binding, comparable within an allelic series); in test [4] it was 8.96 upbm affinity estimate (log intensity, higher = more binding, comparable within an allelic series).

Consider CTAGGCCA, for which the binding signal in test [1] was 9.82 upbm affinity estimate (log intensity, higher = more binding, comparable within an allelic series); in test [2] it was 9.87 upbm affinity estimate (log intensity, higher = more binding, comparable within an allelic series); in test [3], 9.84 upbm affinity estimate (log intensity, higher = more binding, comparable within an allelic series); in test [4], 9.9 upbm affinity estimate (log intensity, higher = more binding, comparable within an allelic series).

Consider CTGCGCAG, for which the binding signal in test [1] is 9.75 upbm affinity estimate (log intensity, higher = more binding, comparable within an allelic series); in test [2], 9.81 upbm affinity estimate (log intensity, higher = more binding, comparable within an allelic series); in test [3], 9.75 upbm affinity estimate (log intensity, higher = more binding, comparable within an allelic series); in test [4], 9.93 upbm affinity estimate (log intensity, higher = more binding, comparable within an allelic series).

With GAGTGCCA, the binding signal in test [1] was 12.1 upbm affinity estimate (log intensity, higher = more binding, comparable within an allelic series); in test [2], 12.3 upbm affinity estimate (log intensity, higher = more binding, comparable within an allelic series); in test [3] it was 11.9 upbm affinity estimate (log intensity, higher = more binding, comparable within an allelic series); in test [4], 12.4 upbm affinity estimate (log intensity, higher = more binding, comparable within an allelic series).

Consider TACTTCAA, for which the binding signal in test [1] was 12.5 upbm affinity estimate (log intensity, higher = more binding, comparable within an allelic series); in test [2], 12.9 upbm affinity estimate (log intensity, higher = more binding, comparable within an allelic series); in test [3], 12.4 upbm affinity estimate (log intensity, higher = more binding, comparable within an allelic series); in test [4], 13 upbm affinity estimate (log intensity, higher = more binding, comparable within an allelic series).

Regarding ACATGCAG, the binding signal in test [1] was 9.48 upbm affinity estimate (log intensity, higher = more binding, comparable within an allelic series); in test [2] it was 9.63 upbm affinity estimate (log intensity, higher = more binding, comparable within an allelic series); in test [3], 9.52 upbm affinity estimate (log intensity, higher = more binding, comparable within an allelic series); in test [4], 9.48 upbm affinity estimate (log intensity, higher = more binding, comparable within an allelic series).

Turning to CCGCCATA, the binding signal was 9.83 upbm affinity estimate (log intensity, higher = more binding, comparable within an allelic series) in test [1]; 9.79 upbm affinity estimate (log intensity, higher = more binding, comparable within an allelic series) in test [2]; 9.85 upbm affinity estimate (log intensity, higher = more binding, comparable within an allelic series) in test [3]; 9.84 upbm affinity estimate (log intensity, higher = more binding, comparable within an allelic series) in test [4].

Consider CACGGCTA, for which the binding signal in test [1] was 9.31 upbm affinity estimate (log intensity, higher = more binding, comparable within an allelic series); in test [2], 9.28 upbm affinity estimate (log intensity, higher = more binding, comparable within an allelic series); in test [3], 9.21 upbm affinity estimate (log intensity, higher = more binding, comparable within an allelic series); in test [4], 9.29 upbm affinity estimate (log intensity, higher = more binding, comparable within an allelic series).

For CGCCACAA, the binding signal in test [1] is 9.76 upbm affinity estimate (log intensity, higher = more binding, comparable within an allelic series); in test [2] it was 9.79 upbm affinity estimate (log intensity, higher = more binding, comparable within an allelic series); in test [3], 9.73 upbm affinity estimate (log intensity, higher = more binding, comparable within an allelic series); in test [4], 9.79 upbm affinity estimate (log intensity, higher = more binding, comparable within an allelic series).

Take ATGTGCGC: the binding signal in test [1] was 9.81 upbm affinity estimate (log intensity, higher = more binding, comparable within an allelic series); in test [2] it was 9.85 upbm affinity estimate (log intensity, higher = more binding, comparable within an allelic series); in test [3], 9.82 upbm affinity estimate (log intensity, higher = more binding, comparable within an allelic series); in test [4], 9.8 upbm affinity estimate (log intensity, higher = more binding, comparable within an allelic series).

CAACCGTC: the binding signal in test [1] is 9.81 upbm affinity estimate (log intensity, higher = more binding, comparable within an allelic series); in test [2] it was 9.78 upbm affinity estimate (log intensity, higher = more binding, comparable within an allelic series); in test [3], 9.8 upbm affinity estimate (log intensity, higher = more binding, comparable within an allelic series); in test [4], 9.85 upbm affinity estimate (log intensity, higher = more binding, comparable within an allelic series).

On to AGAGCACT, for which the binding signal was 12 upbm affinity estimate (log intensity, higher = more binding, comparable within an allelic series) in test [1]; 12.3 upbm affinity estimate (log intensity, higher = more binding, comparable within an allelic series) in test [2]; 11.9 upbm affinity estimate (log intensity, higher = more binding, comparable within an allelic series) in test [3]; 12.3 upbm affinity estimate (log intensity, higher = more binding, comparable within an allelic series) in test [4].

Consider AAACCCCC, for which the binding signal is 9.69 upbm affinity estimate (log intensity, higher = more binding, comparable within an allelic series) in test [1]; 9.77 upbm affinity estimate (log intensity, higher = more binding, comparable within an allelic series) in test [2]; 9.71 upbm affinity estimate (log intensity, higher = more binding, comparable within an allelic series) in test [3]; 9.65 upbm affinity estimate (log intensity, higher = more binding, comparable within an allelic series) in test [4].

Take ACTCATAG: the binding signal in test [1] was 11.7 upbm affinity estimate (log intensity, higher = more binding, comparable within an allelic series); in test [2], 11.8 upbm affinity estimate (log intensity, higher = more binding, comparable within an allelic series); in test [3], 11.6 upbm affinity estimate (log intensity, higher = more binding, comparable within an allelic series); in test [4], 11.9 upbm affinity estimate (log intensity, higher = more binding, comparable within an allelic series).

In the case of CGATCGCA, the binding signal was 9.9 upbm affinity estimate (log intensity, higher = more binding, comparable within an allelic series) in test [1]; 9.92 upbm affinity estimate (log intensity, higher = more binding, comparable within an allelic series) in test [2]; 9.93 upbm affinity estimate (log intensity, higher = more binding, comparable within an allelic series) in test [3]; 9.97 upbm affinity estimate (log intensity, higher = more binding, comparable within an allelic series) in test [4].

Turning to CGCCCTGA, the binding signal in test [1] was 9.84 upbm affinity estimate (log intensity, higher = more binding, comparable within an allelic series); in test [2] it was 9.84 upbm affinity estimate (log intensity, higher = more binding, comparable within an allelic series); in test [3] it was 9.83 upbm affinity estimate (log intensity, higher = more binding, comparable within an allelic series); in test [4], 9.87 upbm affinity estimate (log intensity, higher = more binding, comparable within an allelic series).

CGCGGCCC: the binding signal in test [1] was 9.94 upbm affinity estimate (log intensity, higher = more binding, comparable within an allelic series); in test [2], 9.93 upbm affinity estimate (log intensity, higher = more binding, comparable within an allelic series); in test [3], 10 upbm affinity estimate (log intensity, higher = more binding, comparable within an allelic series); in test [4], 9.94 upbm affinity estimate (log intensity, higher = more binding, comparable within an allelic series).

As for GTACTCGA, the binding signal in test [1] is 12.4 upbm affinity estimate (log intensity, higher = more binding, comparable within an allelic series); in test [2] it was 12.9 upbm affinity estimate (log intensity, higher = more binding, comparable within an allelic series); in test [3], 12.3 upbm affinity estimate (log intensity, higher = more binding, comparable within an allelic series); in test [4], 12.9 upbm affinity estimate (log intensity, higher = more binding, comparable within an allelic series).

Regarding ACGTACTC, the binding signal in test [1] was 11.8 upbm affinity estimate (log intensity, higher = more binding, comparable within an allelic series); in test [2], 12 upbm affinity estimate (log intensity, higher = more binding, comparable within an allelic series); in test [3], 11.7 upbm affinity estimate (log intensity, higher = more binding, comparable within an allelic series); in test [4] it was 11.9 upbm affinity estimate (log intensity, higher = more binding, comparable within an allelic series).
